Bead autofluor: flagged as autofluorescent in microsphere protease counterscreen; fluorescence intensity (test concentration not listed); AID 624483; compound autofluorescence counterscreen, microsphere flow cytometry; stronger effect = higher value; 3.1% of 360,000 active; in the data active means fluorescence intensity above about 16000; inconclusive means no clear call, values can overlap the other calls
BoNT-A LC inh2: blocks Botulinum neurotoxin A light chain protease; AID 588499; 0.17% of 360,000 active; inhibition, % at 10 µM; multiplex microsphere protease substrate cleavage, flow cytometry
MazEF act: MazEF (E. coli) toxin RNase activation | activation, % at 20 µM | FAM/BHQ RNA-DNA oligo cleavage fluorescence, 5 h | 0.32% of 350,000 active; in the data active means activation above about 50%
Target sequence (P0AE70 whole entry, looked up): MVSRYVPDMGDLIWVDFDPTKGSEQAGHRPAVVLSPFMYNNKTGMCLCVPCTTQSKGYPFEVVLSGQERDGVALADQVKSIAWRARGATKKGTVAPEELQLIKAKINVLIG
Anthrax LF prot: anthrax lethal factor protease inhibition; P15917; multiplex microsphere protease cleavage assay, LF; inhibition, % at 10 µM; 0.12% of 360,000 active
BoNT F protease: inhibitors of Botulinum neurotoxin F light chain protease; Multiplex microsphere protease cleavage assay, flow cytometry; inhibition, % at 10 µM; 0.22% of 360,000 active; in the data active means inhibition above about 35%, passing the limit was not always enough; inconclusive means no clear call, values can overlap the other calls
Large screens that a line does not name were inactive. Shown are actives, neighbours in structure and some others; about 3.6% of the full set was active somewhere. Unless noted, no stated cut-off is given here; in the data, active means inhibition above about 30%; inconclusive means no clear call, values can overlap the other calls; inactive means below that.

CC(NC(=O)COc1ccccc1-c1ccccc1)c1ccccc1 (centres undefined)	none
CCc1ccc(CCC(=O)Nc2nc(CC(C)=O)ns2)o1	Bead autofluor 16142
O=C(O)c1ccc(CN2C[C@@H](CO)O[C@@H](n3cnc4c(NCc5ccco5)ncnc43)C2)cc1	none (no result: MazEF act)
CN(C(=O)c1ccc(NC(=O)Cc2cccc(NC(=O)C3CCCN(C(=O)C4CCCC4)C3)c2)cc1)C1CCCC1 (centres undefined)	none
COc1ccccc1NC(=O)c1cc(Cl)ccc1NC(=O)c1ccco1	none
O=S(=O)(NCC1CCCO1)c1ccc(S(=O)(=O)N(Cc2ccc(F)cc2)C2CCCCC2)cc1 (centres undefined)	Bead autofluor 21632
CCOc1ccc(CC(=O)Nc2sc(Cc3ccccc3)c(C)c2C(N)=O)cc1OCC	Bead autofluor 23316
CC(=NCc1cccnc1)c1c(O)n(C2CCCCC2)c(=O)[nH]c1=O	Bead autofluor 22369, BoNT-A LC inh2 inconclusive
CC(=O)N1CCN(c2cc(-c3ccccc3)nc3cc(-c4cccc(Cl)c4)nn23)CC1	none
CN(C)c1ccc(N/C=C/C(=O)c2ccccc2)cc1	MazEF act 154
COCCCN1C(=O)c2ccc(C(=O)Nc3cccc(OC)c3)cc2C1=O	none (no result: Bead autofluor, BoNT-A LC inh2, Anthrax LF prot, BoNT F protease)
CCOc1ccc(C(=O)N/N=C/c2ccccc2[N+](=O)[O-])cc1	none
CCn1ncc(C2=NOC(C(=O)NCc3ccc(Cl)cc3)C2)c1C (centres undefined)	Bead autofluor 21413
Nc1nc(CN2CCN(Cc3ccccc3)CC2)nc(Nc2ccc3c(c2)OCCO3)n1	none
CC(=O)Nc1ccc(N2C(C(C)=O)=NN(c3ccccc3)C2c2cccs2)cc1 (centres undefined)	Bead autofluor 19872
COc1ccc(-n2cnc3cc(NCc4cccs4)ccc32)cc1	none
O=C(CS(=O)(=O)c1ccc(F)cc1)Nc1nnc(-c2ccccc2Cl)o1	none (no result: Bead autofluor, BoNT-A LC inh2, Anthrax LF prot, BoNT F protease)
CCN(CC)CCCNC(=S)N(CCO)Cc1cc2cc3c(cc2[nH]c1=O)OCCO3	BoNT F protease inconclusive
CCC(=O)Nc1cccc(NC(=O)CSc2nnnn2C)c1	Bead autofluor 16778
CCc1nc2c(OCc3ccc(C#N)cc3)cccn2c1N(C)C(=O)c1cccs1	none (no result: MazEF act)
COc1ccc(N2C(=O)c3ccccc3NC23C(=O)N(C)c2ccccc23)cc1 (centres undefined)	Bead autofluor 17048
Cc1cc(N2CCOCC2)cc(C)[n+]1[O-]	Bead autofluor 16435
CCn1cnc2c1c(=O)n(CC(=O)O)c(=O)n2Cc1ccccc1	none
COc1ccccc1C(=O)Nc1ccc2oc(-c3ccc(F)cc3)nc2c1	Bead autofluor 17405
CC(=O)c1cc(F)c(N2CCN(c3ccc([N+](=O)[O-])cc3F)CC2)cc1C	Bead autofluor 20270
O=C(OC1CCOC1=O)c1cc(S(=O)(=O)N2CCOCC2)c(Cl)cc1Cl (centres undefined)	none
COc1ccc(OC)c(NC(=O)Cc2nn(C)c(=O)c3ccccc23)c1	none
CCOC(=O)c1cccnc1SCC(=O)N(C)c1ccccc1	Bead autofluor 22147
COc1ccc(C2SCC(=O)Nc3c2c(C)nn3-c2ccccc2)cc1OC (centres undefined)	Bead autofluor 23949
O=C(c1ccc(CNS(=O)(=O)c2cccc(C(F)(F)F)c2)cc1)N1CCOCC1	Bead autofluor 22700, BoNT-A LC inh2 inconclusive
Cn1c(=O)[nH]c(=O)c2c1nc(CN1CCN(c3cccc(Cl)c3)CC1)n2CCN1CCOCC1	Bead autofluor 20987, BoNT-A LC inh2 inconclusive
COc1cc(C2=NOC(C(=O)N3CCOCC3)C2)cc(OC)c1OC (centres undefined)	Bead autofluor 24903, BoNT-A LC inh2 inconclusive
O=C(Nc1cccc(Cl)c1)OCc1cn(-c2ccc(Cl)cc2)nn1	Bead autofluor 16617
CC(=O)c1cccc(NC(=O)C2Cc3c(-c4cccc(C(N)=O)c4)ccnc3O2)c1 (centres undefined)	none (no result: MazEF act)
Cc1cccn2c(=O)c(C=Nc3ccc(Cl)cc3)c(NCCO)nc12	Bead autofluor 21575
COc1ccc(NC(=O)CSc2nnc(-c3cnccn3)n2C)cc1OC	none
COc1ccccc1CC(=O)NC1CCCCCC1	none
CCC(Sc1nc2ncccc2[nH]1)C(=O)NC1CCC(C)CC1 (centres undefined)	MazEF act 138
COc1cc(C(=O)Oc2ccc3c(c2)OCC3=O)cc(OC)c1OC	BoNT F protease 44
CCOC(=O)N1CCN(C(=O)c2ccc(S(=O)(=O)Nc3ccc(C)cc3)cc2)CC1	none
COc1cc(C(=O)NCCc2ccc(F)cc2)c([N+](=O)[O-])cc1OC	none
CCCCn1c(SCC(=O)OCC)nc2c1c(=O)[nH]c(=O)n2C	none
COc1ccccc1C(=O)NC(C)c1ccc(-n2ccnc2)cc1 (centres undefined)	none
O=[N+]([O-])c1ccccc1OCCCn1cnc2ccccc21	none
CC(C)CCn1c(CN2CCN(Cc3ccccc3)CC2)nc2c1c(=O)[nH]c(=O)n2C	Bead autofluor 22665
CCn1c(Cc2ccccc2)nnc1SCC(=O)Nc1ccc(C)cc1	none
CSc1ccccc1C(=O)NCCSc1ccccc1	Bead autofluor 16492
C(/C=C/c1ccccc1)=N/N1CCN(c2ccccc2)CC1	Bead autofluor 17556, BoNT-A LC inh2 inconclusive
CN(CCc1ccccn1)C(=S)NC(=O)c1ccco1	none
O=S(=O)(NCC1CCCO1)c1ccc(Cl)c(C(F)(F)F)c1 (centres undefined)	Bead autofluor 21968, BoNT-A LC inh2 inconclusive
CS(=O)(=O)N1N=C(c2ccc3nccnc3c2)CC1c1ccccc1 (centres undefined)	Bead autofluor 24132
CCOC(=O)CSC1=NC(=O)/C(=C\c2ccc(OC(C)=O)cc2)S1	MazEF act 64.9
O=C1COc2ccc(-c3csc(=Nc4ccc(OC(F)F)cc4)n3CC3CCCO3)cc2N1 (centres undefined)	Bead autofluor 18135
CN1/C(=C\C=O)C(C)(C)c2ccccc21	none
COc1ccc(CNC2CCCCC2C)c(OC)c1 (centres undefined)	Bead autofluor 22181
COc1ccc(N2CC(C(=O)N(C)CC(=O)Nc3ccc(Cl)c(C(F)(F)F)c3)CC2=O)c(OC)c1 (centres undefined)	none
Cc1ccc(OCCCCn2ccnc2)c(Cl)c1	Bead autofluor 19999
Cc1cc(O)c(C(C)C)cc1N=Cc1ccc([N+](=O)[O-])cc1	none
COc1ccccc1-n1cnc2cc(NCc3ccccn3)ccc21	Bead autofluor 22276
COc1ccc(CCCc2nnc(SCC(=O)NN)o2)c(C)c1	none
CCOc1cccc2cc(C(=O)Nc3cc(C)on3)c(=O)oc12	Bead autofluor 24162, BoNT-A LC inh2 inconclusive
CCOC(=O)Cc1nnc(NC(=O)c2ncn[nH]2)s1	Bead autofluor 23312
O=S(=O)(c1ccc(Cl)cc1)N1CCCc2ccccc21	none
COc1ccc(OC)c(NC(=O)C(=O)NNC(=O)COc2ccc(Br)cc2C)c1	none

High-throughput results deposited in PubChem BioAssay by several laboratories.
